Test results taken from article PMC4336329 (PLoS ONE, 2015).
The whole screen tested about 310,000 compounds, of which about 14,000 (4.5%) showed an effect of 50% or more. Effects have a minus sign here. The sample as a whole holds a higher share of strong results than the screen did.

Target: human ether-à-go-go-related gene (hERG) potassium channel (human, UniProt Q12809)
Assay: primary screen, population patch clamp on CHO cells stably expressing hERG; higher = less effect of the substance
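Also: peak tail current of the secondary pulse compared with the same well before compound.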

human ether-à-go-go-related gene (hERG) potassium channel, sequence (Q12809 whole entry, looked up): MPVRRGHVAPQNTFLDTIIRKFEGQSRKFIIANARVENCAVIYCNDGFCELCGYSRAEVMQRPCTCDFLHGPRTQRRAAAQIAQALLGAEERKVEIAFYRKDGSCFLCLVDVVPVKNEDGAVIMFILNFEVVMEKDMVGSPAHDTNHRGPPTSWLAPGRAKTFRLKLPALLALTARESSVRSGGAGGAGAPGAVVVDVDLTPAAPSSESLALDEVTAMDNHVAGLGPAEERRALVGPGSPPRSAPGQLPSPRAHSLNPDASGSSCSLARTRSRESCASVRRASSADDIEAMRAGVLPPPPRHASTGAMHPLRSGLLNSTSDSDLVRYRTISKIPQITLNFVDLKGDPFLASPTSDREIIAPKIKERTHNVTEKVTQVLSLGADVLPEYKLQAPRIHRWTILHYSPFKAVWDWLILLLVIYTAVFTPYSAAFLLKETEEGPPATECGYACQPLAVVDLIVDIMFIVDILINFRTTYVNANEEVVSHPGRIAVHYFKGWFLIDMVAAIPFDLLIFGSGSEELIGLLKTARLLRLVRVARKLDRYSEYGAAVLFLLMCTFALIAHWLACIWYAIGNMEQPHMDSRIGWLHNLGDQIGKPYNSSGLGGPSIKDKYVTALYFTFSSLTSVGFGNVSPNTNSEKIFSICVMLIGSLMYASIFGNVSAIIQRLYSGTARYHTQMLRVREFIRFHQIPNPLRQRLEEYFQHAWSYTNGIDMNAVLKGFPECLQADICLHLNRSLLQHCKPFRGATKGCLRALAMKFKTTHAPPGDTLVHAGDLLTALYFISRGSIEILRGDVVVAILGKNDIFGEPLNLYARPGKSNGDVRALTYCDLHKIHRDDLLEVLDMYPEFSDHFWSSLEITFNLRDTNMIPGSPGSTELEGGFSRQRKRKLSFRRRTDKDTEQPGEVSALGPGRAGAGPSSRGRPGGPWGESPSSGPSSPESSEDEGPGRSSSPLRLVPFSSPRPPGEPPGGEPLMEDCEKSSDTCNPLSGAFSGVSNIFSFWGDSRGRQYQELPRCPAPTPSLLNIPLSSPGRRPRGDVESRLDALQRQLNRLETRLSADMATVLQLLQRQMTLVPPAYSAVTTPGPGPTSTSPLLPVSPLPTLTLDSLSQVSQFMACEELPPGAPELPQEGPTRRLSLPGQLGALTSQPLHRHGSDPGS

Going from `COc1ccccc1CNC(=O)CCc1nc2ccccc2c(=O)[nH]1` to `COc1ccccc1CCNC(=O)c1ccc2nc[nH]c2c1`, the “hERG current change (%, negative = inhibition) at 10uM” value rises from -1.26% to 3.97%.

First: CC(=O)Nc1cccc(NC(=O)c2cccc(OCc3ccccc3)c2)c1
Second: COc1cccc(NC(=O)COC(=O)c2ccccc2C(=O)N2CCN(c3ccccc3)CC2)c1
The “hERG current change (%, negative = inhibition) at 10uM” value of the first is higher: 10.6% for the first, -11.8% for the second.

Compared with `Cc1ccc(C2(C(F)(F)F)NC(=O)N3CCCN=C3S2)cc1` (stereo not shown), `Br.COc1ccc(-c2nc3n(c2C)CCC3)cc1` is lower in “hERG current change (%, negative = inhibition) at 10uM” value: 16.5% for the first, -6.52% for the second.

First: Cc1ccc(NC(=S)N(CCN2CCCCC2)Cc2ccco2)cc1C
Second: Cc1ccc(NC(=S)N(CCN2CCCCC2)Cc2ccco2)cc1Cl
The “hERG current change (%, negative = inhibition) at 10uM” value of the first is lower: -80.3% for the first, -51.1% for the second.

Compared with `Cc1cccc(C)c1NC(=S)N(CCCN1CCCCC1)Cc1ccco1`, `Cc1cccc(C)c1NC(=S)N(CCN1CCCCCC1)Cc1ccco1` is lower in “hERG current change (%, negative = inhibition) at 10uM” value: -25.7% for the first, -34.9% for the second.

First: Cc1cc(C)c(NC(=S)N(CCN2CCCCC2)Cc2ccco2)c(C)c1
Second: Cc1cc(C)cc(NC(=S)N(CCN2CCCCC2)Cc2ccco2)c1
The “hERG current change (%, negative = inhibition) at 10uM” value of the first is higher: -37.9% for the first, -74.4% for the second.

Going from `Cc1cc(NC(=S)N(CCN2CCCCC2)Cc2ccco2)ccc1Cl` to `O=C(Nc1ccc2c(c1)OCO2)N1CCN(c2ccccc2Cl)CC1`, the “hERG current change (%, negative = inhibition) at 10uM” value rises from -55.3% to -32.3%.

Going from `CN(C)CCOc1ccccc1-c1ccccc1.O=C(O)C(=O)O` to `O=C(O)/C(=C/c1cccnc1)NC(=O)c1ccccc1`, the “hERG current change (%, negative = inhibition) at 10uM” value rises from -4.52% to 20.3%.

Compared with `Nc1cc(=O)[nH]c(SCc2ccccc2Cl)n1`, `Cc1nn(Cc2c(Cl)cccc2Cl)c(C)c1N` is higher in “hERG current change (%, negative = inhibition) at 10uM” value: 3.76% for the first, 9.12% for the second.

Going from `Cc1nc2c(nnn2Cc2ccccc2)c(=O)n1-c1ccccc1` to `O=C(Nn1c(SCc2cccc([N+](=O)[O-])c2)nc2ccccc2c1=O)c1ccccc1`, the “hERG current change (%, negative = inhibition) at 10uM” value falls from 0.475% to -1.31%.

First: NC(=O)c1cc([N+](=O)[O-])ccc1N1CCCCC1
Second: CCN(CC(=O)Nc1c(F)cccc1F)C(=O)c1cc([N+](=O)[O-])ccc1N1CCCCC1
The “hERG current change (%, negative = inhibition) at 10uM” value of the first is lower: -17.2% for the first, -10.6% for the second.

Going from `Cc1ccc(S(=O)(=O)N(C)c2ccc(OC(=O)CN3C(=O)NC4(CCCC4)C3=O)cc2)cc1C` to `COc1ccc(CCNC(=O)C2CCN(S(=O)(=O)c3ccc(C)cc3)CC2)cc1`, the “hERG current change (%, negative = inhibition) at 10uM” value falls from 9.26% to 0.741%.

First: COC(=O)c1ccc(C(=O)OC)c(NC(=O)CN(C)Cc2ccc(Cl)c(Cl)c2)c1
Second: COc1ccc(C(=O)/C=C/c2ccc(OC)c(O)c2)c(F)c1
The “hERG current change (%, negative = inhibition) at 10uM” value of the first is higher: 5.46% for the first, -13.5% for the second.

Compared with `CCNC(=S)N1CCC(C(=O)c2ccc(Cl)cc2)CC1`, `O=C(Cn1ncc(N2CCCC2)c(Br)c1=O)c1ccc(Cl)cc1` is lower in “hERG current change (%, negative = inhibition) at 10uM” value: -16.8% for the first, -23.1% for the second.

Compared with `CO/N=C(\Cn1ncc(N2CCCC2)c(Br)c1=O)c1ccc(Cl)cc1`, `CO/N=C(\Cn1ncc(N2CCCC2)c(Cl)c1=O)c1ccc(Cl)cc1` is lower in “hERG current change (%, negative = inhibition) at 10uM” value: -57.5% for the first, -64% for the second.

First: CO/N=C(\Cn1ncc(N2CCOCC2)c(Br)c1=O)c1ccc(Cl)cc1
Second: O=C(Cn1ncc(N2CCCC2)c(Cl)c1=O)c1ccc(Cl)cc1
The “hERG current change (%, negative = inhibition) at 10uM” value of the first is higher: -19.7% for the first, -21.2% for the second.

Compared with `CC(C)(C)C(=O)Cn1ncc(N2CCOCC2)c(Cl)c1=O`, `CC(C)(C)C(=O)Cn1ncc(N2CCOCC2)c(Br)c1=O` is higher in “hERG current change (%, negative = inhibition) at 10uM” value: -71.9% for the first, -0.203% for the second.

Compared with `CC(=O)Cn1ncc(N2CCOCC2)c(Cl)c1=O`, `CC(=O)Cn1ncc(N2CCCCC2)c(Cl)c1=O` is higher in “hERG current change (%, negative = inhibition) at 10uM” value: 4.26% for the first, 17.8% for the second.

Going from `CCOC(=O)c1[nH]nc(-c2c(O)cc(C)cc2O)c1-c1csc(C)n1` to `CCOC(=O)C1=C(c2ccccc2)N=C2SCC(=O)N2C1c1ccc(OCC)c(OCC)c1` (stereo not shown), the “hERG current change (%, negative = inhibition) at 10uM” value falls from 11.3% to 6.45%.

Compared with `Cc1cc(C)c2c(c1)c(C)cc1nnc(SCC(=O)NCc3ccco3)n12`, `Cc1ccc(/C=N/NC(=O)CSc2nnc(-c3ccc(Cl)cc3)n2-c2ccccc2)o1` is lower in “hERG current change (%, negative = inhibition) at 10uM” value: -8.05% for the first, -39.5% for the second.

Compared with `COCCn1c(SCC(=O)NC2CCCCC2)nc2c(c1=O)SCC2`, `CCOC(=O)N1CCN(C(=O)CSc2nc(-c3cccc(C)c3)ns2)CC1` is lower in “hERG current change (%, negative = inhibition) at 10uM” value: -11.2% for the first, -38.8% for the second.

Compared with `Cc1ccc(C)c(S(=O)(=O)N2CCCOC2CNC(=O)C(=O)NCCCN2CCOCC2)c1` (stereo not shown), `Cc1ccc(C(=O)CC2(O)C(=O)N(CN3CCOCC3)c3ccccc32)cc1` (stereo not shown) is lower in “hERG current change (%, negative = inhibition) at 10uM” value: 0.752% for the first, -2.38% for the second.

First: CCN(CC)c1cc(Oc2ccccc2)ncn1
Second: COc1cccc(C(=O)CSc2nnnn2C)c1
The “hERG current change (%, negative = inhibition) at 10uM” value of the first is lower: -9.54% for the first, 4.88% for the second.

First: O=C1N(Cc2ccccc2F)c2ccccc2C12OCCCO2
Second: O=C(CC1(O)C(=O)N(CN2CCOCC2)c2ccccc21)c1ccccc1 (stereo not shown)
The “hERG current change (%, negative = inhibition) at 10uM” value of the first is higher: 10.9% for the first, -70.4% for the second.

First: O=C(OC(C(=O)c1c[nH]c2ccccc12)c1ccccc1)c1cnccn1 (stereo not shown)
Second: O=C(COC(=O)c1ccccc1C(=O)N1CCN(c2ccc(F)cc2)CC1)NCc1ccccc1
The “hERG current change (%, negative = inhibition) at 10uM” value of the first is higher: 1.77% for the first, -73.6% for the second.

First: CCc1ccc(C(=O)CC2(O)C(=O)N(CN3CCOCC3)c3ccccc32)cc1 (stereo not shown)
Second: CCOC(=O)c1ccc(NC(=O)N2CCN(c3cccc(OC)c3)CC2)cc1
The “hERG current change (%, negative = inhibition) at 10uM” value of the first is higher: 7.69% for the first, -16.5% for the second.

First: CC(C)=CCC(C)(C)C1OCCN1C(=O)c1ccccc1 (stereo not shown)
Second: CC(=O)N1CCN(C(=O)c2cc3ccccc3o2)CC1
The “hERG current change (%, negative = inhibition) at 10uM” value of the first is lower: -18.7% for the first, 20.1% for the second.

First: CC(=O)OCc1nc2ccccc2s1
Second: Cc1noc(C)c1COc1ccccc1C(=O)NC1CCC(C)CC1 (stereo not shown)
The “hERG current change (%, negative = inhibition) at 10uM” value of the first is higher: 12% for the first, 0.497% for the second.

First: O=C(CCCCCNC(=S)Nc1ccc(Cl)cc1)C[N+](=O)[O-]
Second: CSCC[C@H](NC(=O)Nc1cccc(C(F)(F)F)c1)C(=O)O
The “hERG current change (%, negative = inhibition) at 10uM” value of the first is higher: 12.9% for the first, -0.0702% for the second.

Compared with `COc1ccc(-c2[nH]ncc2CN(C)CCN2CCOCC2)cc1F`, `O=C(Nc1ccc2c(c1)OCCO2)N1CCN(c2ccc(F)cc2)CC1` is lower in “hERG current change (%, negative = inhibition) at 10uM” value: 16.6% for the first, -5.49% for the second.

First: COc1ccc(/C=C/C(=O)c2ccc(Cl)s2)cc1O
Second: COc1cc(/C=C/C(=O)c2ccc(Cl)s2)cc(OC)c1O
The “hERG current change (%, negative = inhibition) at 10uM” value of the first is higher: 1.69% for the first, -74.4% for the second.

Compared with `COc1cc(/C=C/C(=O)O)cc(OC)c1O`, `COc1ccc(C(=O)/C=C/c2cc(OC)c(O)c(OC)c2)c(F)c1` is lower in “hERG current change (%, negative = inhibition) at 10uM” value: 2.08% for the first, -52.3% for the second.

First: COc1ccc2cc(C(=O)/C=C/c3cc(OC)c(O)c(OC)c3)ccc2c1
Second: COc1ccc(/C=N/NC(=O)c2cccc(OC(F)(F)C(F)F)c2)c(OC)c1OC
The “hERG current change (%, negative = inhibition) at 10uM” value of the first is higher: 8.79% for the first, -3.77% for the second.

Compared with `O=C(Nc1sc2c(c1C(=O)O)CCCCC2)c1ccccc1`, `O=C1COc2ccc(NC(=O)c3ccccc3C(=O)O)cc2N1` is lower in “hERG current change (%, negative = inhibition) at 10uM” value: 67.4% for the first, 21.6% for the second.

Compared with `COc1cccc(N2CCN(S(=O)(=O)c3cc4c(cc3Cl)NC(=O)CO4)CC2)c1`, `COc1cccc(N2CCN(C(=O)Nc3ccc4c(c3)NC(=O)CO4)CC2)c1` is lower in “hERG current change (%, negative = inhibition) at 10uM” value: 12% for the first, -75.8% for the second.

Compared with `O=C(Nc1ccc2c(c1)OCO2)N1CCN(c2ccc(F)cc2)CC1`, `O=C1COc2ccc(NC(=O)N3CCN(c4ccc(F)cc4)CC3)cc2N1` is lower in “hERG current change (%, negative = inhibition) at 10uM” value: -28% for the first, -79.8% for the second.

First: CSc1ccccc1N1CCN(C(=O)Nc2ccc3c(c2)NC(=O)CO3)CC1
Second: O=C(COC(=O)c1ccccc1C(=O)N1CCN(c2ccccc2)CC1)Nc1ccc(F)cc1
The “hERG current change (%, negative = inhibition) at 10uM” value of the first is lower: -56.3% for the first, -21.6% for the second.

Compared with `Cc1nn(Cc2ccc([N+](=O)[O-])cc2)c(=O)n1N(C)c1ncc(C(F)(F)F)cc1Cl`, `O=C(NCc1ccccc1F)C1CC(=O)N(c2ccc3c(c2)OCCO3)C1` (stereo not shown) is higher in “hERG current change (%, negative = inhibition) at 10uM” value: -3.46% for the first, -2.83% for the second.

Going from `Cc1cccc(CSc2nnc([C@@H]3CCCN3C(=O)OC(C)(C)C)o2)c1` to `Cc1ccc(-n2cc(C(=O)c3ccccc3O)cn2)cc1`, the “hERG current change (%, negative = inhibition) at 10uM” value rises from 4.85% to 19.8%.

Compared with `O=C(COC(=O)/C=C/C(=O)N1CCN(c2ccccc2)CC1)NCc1ccc(F)cc1`, `O=C(COC(=O)c1ccccc1C(=O)N1CCN(c2ccccc2)CC1)NCc1ccccc1` is lower in “hERG current change (%, negative = inhibition) at 10uM” value: -8.17% for the first, -58% for the second.

First: CN(C(=O)COC(=O)c1ccccc1C(=O)N1CCN(c2ccccc2)CC1)c1ccccc1
Second: O=C(COC(=O)c1ccccc1C(=O)N1CCN(c2ccccc2)CC1)Nc1ccccc1
The “hERG current change (%, negative = inhibition) at 10uM” value of the first is higher: -17% for the first, -25.8% for the second.

Compared with `O=C(c1ccccc1Oc1ccccc1)N1CCN(c2ccc(F)cc2)CC1`, `CC(C)N(C(=O)COC(=O)c1ccccc1C(=O)N1CCN(c2ccc(F)cc2)CC1)C(C)C` is lower in “hERG current change (%, negative = inhibition) at 10uM” value: -33.9% for the first, -55.9% for the second.

Going from `O=C1CCC([N+](=O)[O-])C(c2ccc(Br)cc2)N1` (stereo not shown) to `COC(=O)c1ccc(NS(=O)(=O)c2ccc(SC)cc2)cc1`, the “hERG current change (%, negative = inhibition) at 10uM” value falls from 7.57% to -2.34%.

First: O=C(Nc1ccncc1)c1cc2ccccc2cc1O
Second: CCCCNC(=O)[C@H]1C[C@H]1[C@@H](O)[C@H](CO)NC(=O)[C@H](CC(C)C)NC(=O)OC(C)(C)C
The “hERG current change (%, negative = inhibition) at 10uM” value of the first is lower: 5.89% for the first, 16.1% for the second.
